Assay results as given in paper PMC7862700, “An all-to-all approach to the identification of sequence-specific readers for epigenetic DNA modifications on cytosine”.

Tests used:
Assay in all cases: DAPPL (digital affinity profiling via proximity ligation, sequencing); 10 mM Tris-HCl pH 7.5, 50 mM NaCl, 1 mM DTT, 4% glycerol, room temperature, 30 min; GST-TFs on glutathione beads, 16-mer random dsDNA library, 0.1% formaldehyde crosslink after washing; high values mean tight binding
FEV = target: T1, FEV (Homo sapiens, UniProt Q99581 1-238); conditions: protein: recombinant; tags: N-terminal GST; dsDNA, one strand shown
T1 sequence: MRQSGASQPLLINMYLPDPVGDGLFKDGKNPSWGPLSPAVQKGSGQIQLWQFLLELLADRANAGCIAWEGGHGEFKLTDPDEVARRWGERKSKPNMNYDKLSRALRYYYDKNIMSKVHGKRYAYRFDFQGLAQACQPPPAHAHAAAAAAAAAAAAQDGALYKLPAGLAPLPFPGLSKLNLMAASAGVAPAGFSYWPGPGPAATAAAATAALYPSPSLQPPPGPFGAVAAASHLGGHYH
Outline: (§1)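 Human transcription factors fused to GST were expressed in yeast, captured on glutathione beads, given DNA barcodes and pooled with a GST-only negative control. Pools were incubated with 200 nmole of a 16-mer random double-stranded DNA library in Tris/NaCl/DTT/glycerol buffer at room temperature for 30 min. They were then washed, crosslinked with 0.1% formaldehyde, proximity-ligated (BsaI/T4 ligase, 1 h, 37 °C), PCR-amplified and sequenced on an Illumina NextSeq500. Binding signal is each 6-mer's read frequency for a factor divided by its frequency for the GST control.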

ETV5 = ETV5 (Homo sapiens, UniProt P41161 1-510); conditions: protein: recombinant; tags: N-terminal GST; dsDNA, one strand shown
Chain of ETV5 (P41161 whole entry): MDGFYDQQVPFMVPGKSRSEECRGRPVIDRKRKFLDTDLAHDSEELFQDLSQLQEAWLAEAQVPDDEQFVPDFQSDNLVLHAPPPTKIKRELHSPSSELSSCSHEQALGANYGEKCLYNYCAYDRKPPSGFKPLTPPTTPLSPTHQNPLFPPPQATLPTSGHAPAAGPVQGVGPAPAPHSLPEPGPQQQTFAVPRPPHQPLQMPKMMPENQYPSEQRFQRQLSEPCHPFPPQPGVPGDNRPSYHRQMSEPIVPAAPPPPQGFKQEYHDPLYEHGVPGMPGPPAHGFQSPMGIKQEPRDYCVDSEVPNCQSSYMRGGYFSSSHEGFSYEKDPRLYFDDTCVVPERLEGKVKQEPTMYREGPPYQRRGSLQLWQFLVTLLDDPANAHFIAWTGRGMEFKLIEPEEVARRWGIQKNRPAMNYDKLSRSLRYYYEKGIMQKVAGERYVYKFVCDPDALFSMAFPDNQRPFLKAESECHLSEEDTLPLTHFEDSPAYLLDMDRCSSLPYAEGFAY
Outline: as §1

HSF1 = HSF1 (Homo sapiens, UniProt Q00613 1-529); conditions: protein: recombinant; tags: N-terminal GST; chain copies: 3; dsDNA, one strand shown
Chain of HSF1 (Q00613 whole entry): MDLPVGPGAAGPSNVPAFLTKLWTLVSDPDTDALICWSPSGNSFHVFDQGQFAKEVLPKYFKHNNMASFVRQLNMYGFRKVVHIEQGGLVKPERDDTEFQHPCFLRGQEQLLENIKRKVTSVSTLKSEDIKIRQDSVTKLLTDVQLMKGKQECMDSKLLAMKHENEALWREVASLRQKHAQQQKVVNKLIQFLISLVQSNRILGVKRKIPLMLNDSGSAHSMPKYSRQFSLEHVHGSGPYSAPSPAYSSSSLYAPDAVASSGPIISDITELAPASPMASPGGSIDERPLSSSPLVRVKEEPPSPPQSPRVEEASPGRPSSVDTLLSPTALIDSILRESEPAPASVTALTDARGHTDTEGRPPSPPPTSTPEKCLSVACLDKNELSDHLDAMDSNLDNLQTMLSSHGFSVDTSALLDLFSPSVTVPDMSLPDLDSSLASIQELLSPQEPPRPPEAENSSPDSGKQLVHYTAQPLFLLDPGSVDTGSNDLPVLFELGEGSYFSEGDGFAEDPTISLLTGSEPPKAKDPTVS
Outline: as §1

SPIC = target: T2, SPIC (Homo sapiens, UniProt Q8N5J4 1-248); conditions: protein: recombinant; tags: N-terminal GST; dsDNA, one strand shown
T2 sequence: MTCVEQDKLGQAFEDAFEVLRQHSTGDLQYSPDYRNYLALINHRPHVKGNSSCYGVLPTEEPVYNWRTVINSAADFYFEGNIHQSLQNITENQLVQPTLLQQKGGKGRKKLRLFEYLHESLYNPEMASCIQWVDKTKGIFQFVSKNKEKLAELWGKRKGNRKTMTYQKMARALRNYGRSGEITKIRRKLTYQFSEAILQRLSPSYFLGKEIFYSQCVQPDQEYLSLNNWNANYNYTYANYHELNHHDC
Outline: as §1

ELF4 = ELF4 (Homo sapiens, UniProt Q99607 1-663); conditions: protein: recombinant; tags: N-terminal GST; dsDNA, one strand shown
Chain of ELF4 (Q99607 whole entry): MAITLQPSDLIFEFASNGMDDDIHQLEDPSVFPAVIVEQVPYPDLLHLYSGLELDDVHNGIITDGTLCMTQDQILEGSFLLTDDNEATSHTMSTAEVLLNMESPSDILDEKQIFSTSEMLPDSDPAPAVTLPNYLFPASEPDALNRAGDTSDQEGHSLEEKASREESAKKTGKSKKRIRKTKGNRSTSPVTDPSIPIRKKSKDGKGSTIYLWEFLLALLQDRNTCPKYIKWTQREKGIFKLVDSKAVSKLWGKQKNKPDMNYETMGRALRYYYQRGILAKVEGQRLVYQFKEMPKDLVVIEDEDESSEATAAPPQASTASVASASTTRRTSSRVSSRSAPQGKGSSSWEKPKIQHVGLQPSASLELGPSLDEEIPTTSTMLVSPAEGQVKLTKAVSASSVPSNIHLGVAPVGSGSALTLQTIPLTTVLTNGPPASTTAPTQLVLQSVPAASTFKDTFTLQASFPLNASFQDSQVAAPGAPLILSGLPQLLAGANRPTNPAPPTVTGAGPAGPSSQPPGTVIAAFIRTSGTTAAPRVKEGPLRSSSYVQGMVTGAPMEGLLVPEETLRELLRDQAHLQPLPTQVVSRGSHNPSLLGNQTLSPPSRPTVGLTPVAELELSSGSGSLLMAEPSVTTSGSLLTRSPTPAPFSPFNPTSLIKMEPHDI
Outline: as §1

ELK4 = target: T3, ELK4 (Homo sapiens, UniProt P28324-2 1-405); conditions: protein: recombinant; tags: N-terminal GST; dsDNA, one strand shown
T3 sequence: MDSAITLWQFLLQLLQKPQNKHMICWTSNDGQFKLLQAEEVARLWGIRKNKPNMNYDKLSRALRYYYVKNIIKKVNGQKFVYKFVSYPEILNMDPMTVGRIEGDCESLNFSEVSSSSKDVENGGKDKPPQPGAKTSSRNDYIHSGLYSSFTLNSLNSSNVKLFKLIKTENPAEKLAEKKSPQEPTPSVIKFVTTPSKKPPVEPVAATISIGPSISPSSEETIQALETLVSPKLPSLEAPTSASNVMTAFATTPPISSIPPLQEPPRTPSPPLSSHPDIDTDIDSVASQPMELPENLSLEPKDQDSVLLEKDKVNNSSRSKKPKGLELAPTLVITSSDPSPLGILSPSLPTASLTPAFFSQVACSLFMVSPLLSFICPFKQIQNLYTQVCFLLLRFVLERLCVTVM
Outline: as §1

ETV2 = target: T4, ETV2 (Homo sapiens, UniProt O00321 1-342); conditions: protein: recombinant; tags: N-terminal GST; dsDNA, one strand shown
T4 sequence: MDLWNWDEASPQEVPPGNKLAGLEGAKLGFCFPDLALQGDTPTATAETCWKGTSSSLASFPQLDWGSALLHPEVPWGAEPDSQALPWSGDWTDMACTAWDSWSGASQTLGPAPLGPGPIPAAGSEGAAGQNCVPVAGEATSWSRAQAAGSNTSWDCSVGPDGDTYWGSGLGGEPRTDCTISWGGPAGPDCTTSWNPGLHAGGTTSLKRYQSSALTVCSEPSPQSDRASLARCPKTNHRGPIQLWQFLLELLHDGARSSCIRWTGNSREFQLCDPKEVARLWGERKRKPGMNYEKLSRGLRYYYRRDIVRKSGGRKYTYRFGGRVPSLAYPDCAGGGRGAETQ
Outline: as §1

ELF3 = target: T5, ELF3 (Homo sapiens, UniProt P78545 1-371); conditions: protein: recombinant; tags: N-terminal GST; dsDNA, one strand shown
T5 sequence: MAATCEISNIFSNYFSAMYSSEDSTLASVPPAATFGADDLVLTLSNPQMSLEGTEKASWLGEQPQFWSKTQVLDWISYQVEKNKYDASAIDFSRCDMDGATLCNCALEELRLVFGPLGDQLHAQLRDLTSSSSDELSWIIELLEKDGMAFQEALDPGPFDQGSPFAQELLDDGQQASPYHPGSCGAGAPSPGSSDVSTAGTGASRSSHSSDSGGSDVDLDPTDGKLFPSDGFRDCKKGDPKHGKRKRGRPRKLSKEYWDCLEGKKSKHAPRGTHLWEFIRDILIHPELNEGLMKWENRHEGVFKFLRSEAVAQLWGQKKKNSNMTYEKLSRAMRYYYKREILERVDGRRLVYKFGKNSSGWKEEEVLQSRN
Outline: as §1

CRX = CRX (Homo sapiens, UniProt O43186 1-299); conditions: protein: recombinant; tags: N-terminal GST; dsDNA, one strand shown
Chain of CRX (O43186 whole entry): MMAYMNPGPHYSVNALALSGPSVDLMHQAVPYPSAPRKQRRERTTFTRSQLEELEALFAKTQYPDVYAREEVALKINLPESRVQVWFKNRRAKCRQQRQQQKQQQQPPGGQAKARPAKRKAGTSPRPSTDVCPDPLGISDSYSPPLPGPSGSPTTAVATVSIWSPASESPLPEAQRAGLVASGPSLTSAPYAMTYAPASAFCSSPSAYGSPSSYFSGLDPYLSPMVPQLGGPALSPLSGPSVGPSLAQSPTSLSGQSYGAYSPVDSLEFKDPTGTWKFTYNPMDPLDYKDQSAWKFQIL
Outline: as §1

ETV1 = ETV1 (Homo sapiens, UniProt P50549 1-477); conditions: protein: recombinant; tags: N-terminal GST; dsDNA, one strand shown
Chain of ETV1 (P50549 whole entry): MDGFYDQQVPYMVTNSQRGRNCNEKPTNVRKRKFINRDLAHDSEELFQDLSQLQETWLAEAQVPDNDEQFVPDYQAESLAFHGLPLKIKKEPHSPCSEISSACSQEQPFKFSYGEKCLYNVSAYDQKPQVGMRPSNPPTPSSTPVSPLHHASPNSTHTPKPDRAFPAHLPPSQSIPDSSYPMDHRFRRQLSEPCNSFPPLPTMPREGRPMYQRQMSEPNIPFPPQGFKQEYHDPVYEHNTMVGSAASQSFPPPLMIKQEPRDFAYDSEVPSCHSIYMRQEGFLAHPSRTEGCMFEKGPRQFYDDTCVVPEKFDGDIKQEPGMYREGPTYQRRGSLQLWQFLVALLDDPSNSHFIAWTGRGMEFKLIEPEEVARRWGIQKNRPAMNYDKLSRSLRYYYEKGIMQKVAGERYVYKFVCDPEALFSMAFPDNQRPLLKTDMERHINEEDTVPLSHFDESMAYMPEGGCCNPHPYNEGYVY
Outline: as §1

Sequence: TGTTTT
- binding signal (FEV): 1.24 fold enrichment (6-mer frequency, TF over GST control)
- binding signal (ETV5): 1.42 fold enrichment (6-mer frequency, TF over GST control)
- binding signal (HSF1): 1.21 fold enrichment (6-mer frequency, TF over GST control)
- binding signal (SPIC): 1.36 fold enrichment (6-mer frequency, TF over GST control)
- binding signal (ELF4): 1.37 fold enrichment (6-mer frequency, TF over GST control)
- binding signal (ELK4): 1.35 fold enrichment (6-mer frequency, TF over GST control)
- binding signal (ETV2): 1.38 fold enrichment (6-mer frequency, TF over GST control)
- binding signal (ELF3): 1.33 fold enrichment (6-mer frequency, TF over GST control)
- binding signal (CRX): 1.23 fold enrichment (6-mer frequency, TF over GST control)
- binding signal (ETV1): 1.29 fold enrichment (6-mer frequency, TF over GST control)
